Test results taken from PubChem BioAssay AID720582 (The Scripps Research Institute Molecular Screening Center, 2013).
Hit rate of the full screen: of about 370,000 compounds, about 2,300 (0.62%) were called active.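 The calls were made as follows: active = inhibition above a per-campaign cutoff equal to the mean of compounds falling between control-based bounds plus 3 SD (cut at about 20% in these data); inactive = the rest.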 Shown is part of a subset that was picked to be rich in actives.

Biological target: Disintegrin and metalloproteinase domain-containing protein 10 (Homo sapiens) (UniProt O14672)
Sequence (O14672 214-748 limits assumed): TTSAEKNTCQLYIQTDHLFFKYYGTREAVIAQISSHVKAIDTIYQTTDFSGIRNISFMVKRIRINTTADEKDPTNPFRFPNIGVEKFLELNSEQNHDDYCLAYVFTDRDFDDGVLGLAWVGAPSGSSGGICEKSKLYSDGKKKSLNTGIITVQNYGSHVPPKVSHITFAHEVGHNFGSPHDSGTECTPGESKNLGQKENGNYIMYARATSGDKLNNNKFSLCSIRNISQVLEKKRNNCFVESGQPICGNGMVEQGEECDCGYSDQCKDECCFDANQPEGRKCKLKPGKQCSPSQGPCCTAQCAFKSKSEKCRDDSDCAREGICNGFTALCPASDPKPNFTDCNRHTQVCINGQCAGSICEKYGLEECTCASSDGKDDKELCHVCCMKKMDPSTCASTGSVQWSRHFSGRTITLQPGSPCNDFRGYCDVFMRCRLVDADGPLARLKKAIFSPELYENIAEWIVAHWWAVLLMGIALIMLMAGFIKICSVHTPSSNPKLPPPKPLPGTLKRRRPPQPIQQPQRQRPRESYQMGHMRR
Assay: human ADAM10 inhibitors, primary screen, biochemical, QFRET, HTS (AID 720582);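 also: 0% = DMSO wells while the 100% control is not disclosed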
Conditions: recombinant ADAM10, EDANS/DABCYL FRET peptide cleavage, 3 h; at 7 µM; hits give high values

SMILES | inhibition
O=C1C2(Cl)C3(Cl)C4(Cl)C(Cl)(Cl)C5(Cl)C3(Cl)C1(Cl)C5(Cl)C24Cl (stereo not given) | 31.6% (active)
COP(=O)(Sc1ccccc1)C(Cc1ccccc1)NC(=O)OCc1ccccc1 (stereo not given) | 2.57% (inactive)
CN1CCC(N(C)Cc2cccnc2)CC1 | -14.6% (inactive)
COC(=O)C1=C(c2ccc(-c3ccccc3)c(F)c2)C[C@@H]2CC[C@H]1N2C(=O)NCc1ccc(F)cc1 | 28.2% (active)
CCOP(=O)(OCC)C(O)c1ccc(OC)cc1OC (stereo not given) | 1.75% (inactive)
O=C(NCC(c1cccnc1)N1CCN(c2ccccc2)CC1)Oc1ccccc1 (stereo not given) | 0.63% (inactive)
CO[C@H]([C@H](C)/C=C/N(C)C=O)[C@@H](C)C(=O)CC[C@H](C)[C@H](O)[C@H](C)[C@H]1OC(=O)/C=C/C(C)=C/[C@H](O)[C@H](OC)C[C@@H]2C=CC[C@@H](C[C@H](OC)[C@@]3(CO3)[C@@H](OC)C[C@@H](OC)[C@@H]1C)O2 | 3.02% (inactive)
Cc1ccc(-c2nc3ccccc3c(=O)n2-c2ccc(Br)cn2)cc1 | 8.84% (inactive)
COc1ccc(-n2nnnc2C(c2cccc3ccccc23)N2CCC(n3c(=O)[nH]c4ccccc43)CC2)cc1 (stereo not given) | 22.7% (active)
O=c1[nH]c2ccccc2n1C1CCN(C(c2ccnc3ccccc23)c2nnnn2Cc2ccccc2)CC1 (stereo not given) | -0.89% (inactive)
O=C(Cn1c(=O)n(CC2CS2)c2ccccc21)N1CCCCC1 (stereo not given) | -0.6% (inactive)
Cc1ccccc1CCC[C@@H](CC1CCCCC1)CN(C)C(=O)Oc1ccccc1 | 1.44% (inactive)
COC(=O)C1=C(c2cccc(OCc3ccccc3)c2)C[C@@H]2CC[C@H]1N2C(=O)NCc1ccc(Br)cc1 | 19.1% (inactive)
COC(=O)C1=C(c2ccc(F)cc2OCc2ccccc2)C[C@@H]2CC[C@H]1N2C(=O)NCc1ccc(Cl)cc1 | 17.6% (inactive)
O=c1[nH]c2ccccc2n1C1CCN(C(c2ccccc2)c2nnnn2Cc2ccccc2)CC1 (stereo not given) | -9.55% (inactive)
